PubChem BioAssay (NCI)
The panel holds about 83,000 compounds, 20% with a hit somewhere; the sample as a whole holds those more often.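 Results are percent growth after 48 hours of single-concentration exposure. 100 means growth as in untreated cells, lower positive values show inhibition; negative values down to -100 show cell death.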 Calls of active or inactive are those of the source. How the source made its calls: active means growth percent below 10; inactive means the rest.

Assays:
Assay in all cases: NCI-60 one-dose screen, 48 h (100 = growth as untreated, 0 = no growth, -100 = all killed)
Conditions in all cases: 10 µM unless noted
NCI-H23 lung = system: NCI-H23 lung
NCI-H226 lung = system: NCI-H226 lung
NCI-H322M lung = system: NCI-H322M lung
HOP-62 NSCLC = system: HOP-62 NSCLC
NCI-H460 lung = system: NCI-H460 lung
HOP-92 NSCLC = system: HOP-92 NSCLC
NCI-H522 lung = system: NCI-H522 lung
A549/ATCC NSCLC = system: A549/ATCC NSCLC
786-0 renal = system: 786-0 renal
COLO 205 colon = system: COLO 205 colon

Measured: growth

COc1ccc(S(=O)(=O)NCCNc2nccc(-c3c(-c4cccc([N+](=O)[O-])c4)nc4sccn34)n2)cc1
inactive: NCI-H23 lung 93.1% | NCI-H226 lung 82.2% | NCI-H322M lung 97.5% | HOP-62 NSCLC 99.3% | NCI-H460 lung 87.3% | HOP-92 NSCLC 87.5% | NCI-H522 lung 86% | A549/ATCC NSCLC 80.2% | 786-0 renal 87.9% | COLO 205 colon 95.1%

C(=N\Nc1nnn(Cc2ccccc2)n1)/c1ccccc1
inactive: NCI-H23 lung 53.1% | NCI-H226 lung 85% | NCI-H322M lung 86% | HOP-62 NSCLC 67.3% | NCI-H460 lung 17.4% | HOP-92 NSCLC 87.2% | NCI-H522 lung 29.2% | A549/ATCC NSCLC 33.6% | 786-0 renal 63.6% | COLO 205 colon 36.9%

COc1cc(OC)c(/C=C/C(=O)c2c(OC)cc(OC)cc2OC)c(OC)c1
inactive: NCI-H226 lung 36.1% | NCI-H322M lung 21.4% | HOP-62 NSCLC 27% | HOP-92 NSCLC 130% | A549/ATCC NSCLC 25.1% | 786-0 renal 29%
active: NCI-H23 lung 6.77% | NCI-H460 lung 5.86% | NCI-H522 lung 2.82% | COLO 205 colon -6.76%

NS(=O)(=O)c1ccc(-n2ncc3c(=O)[nH]c(CN4CCN(c5cc6c(cc5F)c(=O)c(C(=O)O)cn6C5CC5)CC4)nc32)cc1
inactive: NCI-H23 lung 87.9% | NCI-H226 lung 100% | NCI-H322M lung 102% | HOP-62 NSCLC 113% | NCI-H460 lung 101% | HOP-92 NSCLC 88.4% | NCI-H522 lung 91.8% | A549/ATCC NSCLC 104% | 786-0 renal 96.1% | COLO 205 colon 114%

CNc1nc(C)c(-c2nc(Nc3cccc(S(N)(=O)=O)c3)ncc2F)s1
inactive: HOP-92 NSCLC 38.2%
active: NCI-H23 lung -18.8% | NCI-H226 lung 7.23% | NCI-H322M lung 3.99% | HOP-62 NSCLC 3.17% | NCI-H460 lung 4.4% | NCI-H522 lung -11.7% | A549/ATCC NSCLC 3.85% | 786-0 renal 2.98% | COLO 205 colon -66.1%

Cc1nn(-c2nc3ccccc3[nH]2)c2c1C(c1ccc3c(c1)OCO3)CC(=O)N2 (stereo not given)
active: NCI-H23 lung 4.34% | NCI-H460 lung -8.19%
inactive: NCI-H226 lung 32% | NCI-H322M lung 65% | HOP-62 NSCLC 22.1% | HOP-92 NSCLC 12.6% | NCI-H522 lung 26.7% | A549/ATCC NSCLC 22.8% | 786-0 renal 32.8% | COLO 205 colon 83.1%

C=CC[N+]1(CC)CCN=C1CCCCCCCCCCCCCCCCC (stereo not given)
inactive: NCI-H322M lung 27.8%
active: NCI-H23 lung -92.9% | NCI-H226 lung -50% | HOP-62 NSCLC -95% | NCI-H460 lung -100% | HOP-92 NSCLC -57.6% | NCI-H522 lung -85.2% | A549/ATCC NSCLC -92.9% | 786-0 renal -98.4% | COLO 205 colon -100%

COc1cc(-c2c3sc(=O)[nH]c3nc3c2c(=O)[nH]n3C(C)C)cc2c1OCO2
inactive: NCI-H23 lung 108% | NCI-H226 lung 96.3% | NCI-H322M lung 99.9% | HOP-62 NSCLC 107% | NCI-H460 lung 101% | HOP-92 NSCLC 114% | NCI-H522 lung 96.8% | A549/ATCC NSCLC 94.8% | 786-0 renal 106% | COLO 205 colon 119%

CCCCCCCCCCCCCC1=NCCN1CCO
inactive: NCI-H23 lung 72% | NCI-H226 lung 95% | NCI-H322M lung 93.5% | HOP-62 NSCLC 58.9% | HOP-92 NSCLC 24.5% | NCI-H522 lung 89% | A549/ATCC NSCLC 65.1% | 786-0 renal 68.8%
active: NCI-H460 lung -68.9% | COLO 205 colon -75%

Oc1ccc(Nc2nccc(-c3ccc4ccccc4c3)n2)cc1
inactive: NCI-H23 lung 30.7% | NCI-H226 lung 60.9% | NCI-H322M lung 44.4% | HOP-62 NSCLC 36.9% | NCI-H460 lung 14.8% | HOP-92 NSCLC 89.5% | NCI-H522 lung 30.9% | A549/ATCC NSCLC 14.1% | 786-0 renal 40.1% | COLO 205 colon 98%

O=C1Nc2ccccc2C12CC(c1ccc(Cl)cc1)=NN2 (stereo not given)
inactive: NCI-H23 lung 101% | NCI-H226 lung 86.6% | NCI-H322M lung 110% | HOP-62 NSCLC 104% | NCI-H460 lung 97.9% | HOP-92 NSCLC 74.3% | NCI-H522 lung 90.1% | A549/ATCC NSCLC 82.2% | 786-0 renal 100% | COLO 205 colon 108%

CCN(CC)c1ccc(CNc2cc(C)nc3ccc(OC)cc23)cc1
inactive: NCI-H23 lung 21.2% | NCI-H226 lung 75.8% | HOP-62 NSCLC 102% | HOP-92 NSCLC 20.7% | NCI-H522 lung 24.6% | A549/ATCC NSCLC 70.2% | 786-0 renal 73.7%
active: NCI-H322M lung -5.55% | NCI-H460 lung -39.4% | COLO 205 colon -75.2%

NC(=S)N/N=C/c1cc(-c2cccc(N)c2)ccn1
active: NCI-H322M lung 8.21% | HOP-62 NSCLC 5.98% | NCI-H460 lung 5.59% | NCI-H522 lung -17.3%
inactive: NCI-H23 lung 23.1% | NCI-H226 lung 16.5% | HOP-92 NSCLC 39.7% | A549/ATCC NSCLC 21.7% | 786-0 renal 31.4% | COLO 205 colon 25.5%

COc1cc(C2C(C(=O)c3cccs3)=C(O)C(=O)N2CCN2CCOCC2)cc(OC)c1OC (stereo not given)
inactive: NCI-H23 lung 103% | NCI-H226 lung 103% | NCI-H322M lung 102% | HOP-62 NSCLC 107% | NCI-H460 lung 101% | HOP-92 NSCLC 99.8% | NCI-H522 lung 92.2% | A549/ATCC NSCLC 104% | 786-0 renal 103% | COLO 205 colon 111%

O=C(COc1cccc(/C=C2/Oc3ccccc3C2=O)c1)Nc1nccs1
inactive: NCI-H23 lung 61.6% | NCI-H226 lung 99.3% | NCI-H322M lung 95.7% | HOP-62 NSCLC 93.3% | NCI-H460 lung 103% | A549/ATCC NSCLC 88.2% | 786-0 renal 90.7% | COLO 205 colon 235%
active: HOP-92 NSCLC -51.4% | NCI-H522 lung -9.74%

CC1=C(NCCN2CCCC2)C(=O)c2c(OCc3ccc(C(F)(F)F)cc3)cccc2C1=O
inactive: NCI-H23 lung 90.2% | NCI-H226 lung 91.3% | NCI-H322M lung 91% | HOP-62 NSCLC 86.9% | NCI-H460 lung 68.9% | HOP-92 NSCLC 32.5% | NCI-H522 lung 100% | A549/ATCC NSCLC 85% | 786-0 renal 67% | COLO 205 colon 82.4%

C#Cc1nc(Nc2cc(C)[nH]n2)c2ccccc2n1
active: NCI-H23 lung -19.4% | NCI-H226 lung -63.3% | NCI-H322M lung -18.2% | HOP-62 NSCLC -61.2% | NCI-H460 lung -36.7% | HOP-92 NSCLC -46.3% | NCI-H522 lung -72.7% | A549/ATCC NSCLC -35.7% | 786-0 renal -60.7% | COLO 205 colon -56.6%

CCCCCCCCCCCCCCCCCCNC(=O)[C@H]1CSC(c2ccc(F)c(OC)c2)N1 (stereo not given in full)
inactive: COLO 205 colon 20.1%
active: NCI-H23 lung 5.24% | NCI-H226 lung -69% | NCI-H322M lung -22.2% | HOP-62 NSCLC -97.6% | NCI-H460 lung -77.7% | HOP-92 NSCLC -5.83% | NCI-H522 lung 7.12% | A549/ATCC NSCLC -12.9% | 786-0 renal -10.6%

C[C@]12C[C@@H](c3ccoc3)OC(=O)[C@@H]1CC[C@]1(C)[C@@H]2CC[C@@H](O)[C@]1(C)O
inactive: NCI-H23 lung 76.1% | NCI-H226 lung 107% | NCI-H322M lung 99.2% | HOP-62 NSCLC 49.4% | NCI-H460 lung 50.1% | HOP-92 NSCLC 54.2% | NCI-H522 lung 55.5% | A549/ATCC NSCLC 49.5% | 786-0 renal 84% | COLO 205 colon 40.9%

N=c1c2ccccc2nc2n1CCCCC2
inactive: NCI-H23 lung 102% | NCI-H226 lung 102% | NCI-H322M lung 112% | HOP-62 NSCLC 105% | NCI-H460 lung 113% | HOP-92 NSCLC 133% | NCI-H522 lung 116% | A549/ATCC NSCLC 101% | 786-0 renal 119% | COLO 205 colon 104%

CC(C)CC(CC1=CCC2CC1C2(C)C)C1=C(O)C(C)(C)C(=O)C(C)(C)C1=O (stereo not given)
active: NCI-H23 lung 5.33% | NCI-H322M lung 9.97% | HOP-62 NSCLC -4.19% | NCI-H460 lung 4.62% | HOP-92 NSCLC -27.4% | NCI-H522 lung 3.54% | A549/ATCC NSCLC 0.788% | 786-0 renal 6.76% | COLO 205 colon -65.7%
inactive: NCI-H226 lung 13.7%

CC[C@@H](C)OC(=O)c1nn(C(C)=O)c2ccccc12
inactive: NCI-H23 lung 91.6% | NCI-H226 lung 85.1% | NCI-H322M lung 107% | HOP-62 NSCLC 105% | NCI-H460 lung 112% | HOP-92 NSCLC 104% | NCI-H522 lung 87.1% | A549/ATCC NSCLC 90% | 786-0 renal 103% | COLO 205 colon 108%

ClC1=C2NC=NC2n2c(nnc2-c2ccc(Cl)cc2)N1 (stereo not given)
inactive: NCI-H23 lung 107% | NCI-H226 lung 96.2% | NCI-H322M lung 110% | HOP-62 NSCLC 98.7% | NCI-H460 lung 106% | HOP-92 NSCLC 109% | NCI-H522 lung 73.2% | A549/ATCC NSCLC 81.4% | 786-0 renal 97.2% | COLO 205 colon 89.8%

COc1ccccc1N1CCN(CCn2c(=O)c3c(c4ccccc4n3C)n(C)c2=O)CC1
inactive: NCI-H23 lung 103% | NCI-H226 lung 82.9% | NCI-H322M lung 101% | HOP-62 NSCLC 107% | NCI-H460 lung 96.7% | HOP-92 NSCLC 92.1% | NCI-H522 lung 45.2% | A549/ATCC NSCLC 71.5% | 786-0 renal 111% | COLO 205 colon 100%

COc1c(C2CC(=O)Nc3c2cnn3Cc2ccco2)cc2c(c1OC)OCO2 (stereo not given)
inactive: NCI-H23 lung 29.9% | NCI-H226 lung 44.7% | NCI-H322M lung 55.4% | HOP-62 NSCLC 12.2% | HOP-92 NSCLC 48.9% | A549/ATCC NSCLC 27.6% | 786-0 renal 35.4%
active: NCI-H460 lung 2.88% | NCI-H522 lung -2.1% | COLO 205 colon -49.1%

Cc1ccc(/C=C2\Oc3cc(OCC(=O)c4ccc(Cl)cc4)ccc3C2=O)cc1
inactive: NCI-H23 lung 90.1% | NCI-H226 lung 109% | NCI-H322M lung 103% | HOP-62 NSCLC 104% | NCI-H460 lung 120% | HOP-92 NSCLC 88.2% | NCI-H522 lung 103% | A549/ATCC NSCLC 90.1% | 786-0 renal 107% | COLO 205 colon 111%

c1ccc(CSc2ncnc3nc[nH]c23)nc1
inactive: NCI-H23 lung 99.1% | NCI-H226 lung 91.4% | NCI-H322M lung 103% | HOP-62 NSCLC 92.2% | NCI-H460 lung 104% | HOP-92 NSCLC 135% | NCI-H522 lung 82.7% | A549/ATCC NSCLC 106% | 786-0 renal 92.4% | COLO 205 colon 121%
